High-throughput results deposited in PubChem by Broad Institute.
IDE exosite inh = exo-site inhibitors of human insulin-degrading enzyme; z-score at 20 µM; P14735; AID 1259349; purified IDE, FL-6b probe fluorescence polarization; stronger effect = lower value; actives 6.3% (n = 17,000);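 active = z-score of -3 or lower, meaning strong loss of probe binding signal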;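 also: His-tagged human IDE residues 42-1019 made in E. coli with 30 nM FL-6b probe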
Target sequence (P14735 42-1019 limits assumed): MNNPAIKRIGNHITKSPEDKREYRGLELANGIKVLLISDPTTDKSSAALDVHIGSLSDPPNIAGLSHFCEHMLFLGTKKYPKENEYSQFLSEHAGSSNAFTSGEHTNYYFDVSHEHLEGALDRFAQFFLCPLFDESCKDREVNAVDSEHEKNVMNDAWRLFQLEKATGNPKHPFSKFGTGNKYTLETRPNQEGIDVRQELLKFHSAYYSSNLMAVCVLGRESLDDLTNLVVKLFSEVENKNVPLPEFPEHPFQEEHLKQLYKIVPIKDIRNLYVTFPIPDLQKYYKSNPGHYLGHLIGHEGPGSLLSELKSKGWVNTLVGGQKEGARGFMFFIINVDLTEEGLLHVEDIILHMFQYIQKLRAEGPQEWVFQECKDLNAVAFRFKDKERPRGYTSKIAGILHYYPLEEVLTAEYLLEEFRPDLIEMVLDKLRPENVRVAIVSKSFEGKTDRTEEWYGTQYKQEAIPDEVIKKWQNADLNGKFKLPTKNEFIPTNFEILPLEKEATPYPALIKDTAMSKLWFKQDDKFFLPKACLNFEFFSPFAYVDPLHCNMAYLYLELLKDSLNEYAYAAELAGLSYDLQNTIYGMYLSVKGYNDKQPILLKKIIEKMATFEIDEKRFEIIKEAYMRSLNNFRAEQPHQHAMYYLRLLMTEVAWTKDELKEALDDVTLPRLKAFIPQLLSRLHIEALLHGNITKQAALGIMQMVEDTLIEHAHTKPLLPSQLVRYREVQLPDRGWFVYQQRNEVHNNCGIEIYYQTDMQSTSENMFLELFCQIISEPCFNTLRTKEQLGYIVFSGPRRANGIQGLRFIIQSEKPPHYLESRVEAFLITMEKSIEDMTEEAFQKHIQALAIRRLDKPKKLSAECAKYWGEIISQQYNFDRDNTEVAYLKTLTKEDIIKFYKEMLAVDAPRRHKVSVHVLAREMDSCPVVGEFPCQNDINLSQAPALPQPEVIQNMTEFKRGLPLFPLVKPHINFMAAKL
* = called active by the depositor; ! = a repeat was not active. Many of the other results were omitted from the sample, so hits are more common in it than they were.

SMILES	IDE exosite inh
O=C(c1ccncc1)N1CCCCN2[C@@H](CO)[C@H](c3ccc(C#Cc4ccccn4)cc3)[C@@H]2C1	-1.1
COc1ccc2c3c([nH]c2c1)[C@H](CO)N(Cc1ccccc1)CC31CCN(C(=O)NC(C)C)CC1	-1.8
C/C=C/c1ccc([C@H]2[C@@H](CNC(=O)CC3CC3)N(C(C)=O)[C@H]2CO)cc1	2.3
CCS(=O)(=O)N1CCCCN2[C@H](C1)[C@@H](c1ccc(C#Cc3ccccc3OC)cc1)[C@@H]2CO	-9.5*
COCC(=O)N1CCCCN2[C@H](C1)[C@@H](c1ccc(C#Cc3ccccc3)cc1)[C@@H]2CO	-5.9*
COc1ccc(-c2ccc([C@@H]3[C@@H](CO)N4C(=O)CN(C(=O)C5CCCC5)C[C@H]34)cc2)cc1	0.57
CCCC#Cc1ccc([C@H]2[C@@H](CO)N3C(=O)CN(C(=O)Nc4ccccc4)C[C@H]23)cc1	2.7
COc1ccc(-c2ccc([C@H]3[C@@H](C#N)N(C(=O)NC4CCCCC4)[C@@H]3CO)cc2)cc1	3
N#C[C@@H]1[C@H](c2ccc(C#Cc3cccc(F)c3)cc2)[C@@H](CO)N1C(=O)C1CC1	0.5
CC(C)CC#Cc1ccc([C@@H]2[C@H]3CN(C(=O)NC4CCCCC4)CC(=O)N3[C@H]2CO)cc1	0.86
O=C(C1CCOCC1)N1CC(=O)N2[C@H](CO)[C@H](c3ccc(-c4ccccc4F)cc3)[C@@H]2C1	-1.7
O=C(C[C@@H]1CC[C@H](NC(=O)c2cccnc2)[C@@H](CO)O1)NCc1ccc(Cl)c(Cl)c1	1.6
COCC(=O)N1CCCCN2[C@@H](CO)[C@@H](c3ccc(C#Cc4ccc(OC)cc4)cc3)[C@@H]2C1	0.57
COc1cccc(S(=O)(=O)N2CCCCN3[C@H](C2)[C@H](c2ccc(-c4ccccc4)cc2)[C@@H]3CO)c1	1.1
COCC(=O)NC[C@H]1[C@H](c2ccc(C3=CCCC3)cc2)[C@@H](CO)N1C(C)=O	0.52
O=C(NC1CCCC1)N1CCCCN2[C@H](CO)[C@H](c3ccc(/C=C/c4ccccc4)cc3)[C@@H]2C1	-9.7*
COc1cccc(NC(=O)Nc2ccc3c(c2)C(=O)N(C)C[C@H](OC)[C@H](C)CN[C@@H](C)CO3)c1	-1.9
CC(=O)NC[C@H]1[C@H](c2ccc(-c3ccccc3)cc2)[C@@H](CO)N1C(=O)C1CC1	3.2
COc1cccc(S(=O)(=O)N2CCCCN3[C@@H](CO)[C@@H](c4ccc(-c5cccnc5)cc4)[C@@H]3C2)c1	-6.3*
Cc1ccccc1-c1ccc([C@@H]2[C@@H](CO)N3CCCCN(C(=O)Nc4cccc(F)c4)C[C@@H]23)cc1	-1.5
O=C(C[C@@H]1CC[C@H]2[C@@H](COC[C@@H](O)CN2Cc2cccc(Cl)c2)O1)NCc1cccc(F)c1	-0.59
Cc1noc(C)c1NC(=O)N[C@@H]1C=C[C@@H](CC(=O)Nc2ccc(-c3ccccc3)cc2)O[C@H]1CO	0.63
C[C@@H]1CN([C@H](C)CO)C(=O)c2cc(NC(=O)C3CC3)ccc2O[C@H]1CN(C)S(=O)(=O)c1ccccc1	-3.5*
OC[C@@H]1[C@@H](c2ccc(-c3cccc(F)c3)cc2)[C@@H]2CN(Cc3cncnc3)CCCCN12	0.63
CS(=O)(=O)N1[C@@H](CO)[C@@H](c2ccccc2)C12CN(Cc1cc(F)ccc1F)C2	-0.12
SMILES	IDE exosite inh
O=C(Nc1ccc(F)cc1)N1CC(=O)N2[C@@H](CO)[C@@H](c3ccc(-c4ccc(F)cc4)cc3)[C@@H]2C1	1.2
C[C@@H](NC(=O)C[C@@H]1CC[C@@H]2[C@@H](COc3ccc(NS(=O)(=O)c4ccc(Cl)cc4)cc3C(=O)N2C)O1)c1ccccc1	-0.92
CC(=O)N1CCCCN2[C@H](CO)[C@@H](c3ccc(-c4ccc(C)cc4)cc3)[C@@H]2C1	1.5
COc1ccc(-c2ccc(C3[C@H]4CNC[C@@H]3N4C(=O)NC3CCCC3)cc2)cc1 (stereo partly specified)	3
CCN(C[C@H]1N[C@H](CO)[C@@H]1c1ccc(-c2cccc(F)c2)cc1)C(=O)CN(C)C	-0.31
COCC(=O)N1CC(=O)N2[C@H](CO)[C@@H](c3ccc(-c4ccccc4C)cc3)[C@H]2C1	-0.94
COc1ccccc1C#Cc1ccc([C@H]2[C@@H](CO)N3CCCCN(S(C)(=O)=O)C[C@H]23)cc1	-9.9*
COc1ccccc1-c1ccc([C@@H]2[C@@H](CO)N3CCCCN(C(=O)CN4CCOCC4)C[C@@H]23)cc1	-6.5*
C[C@@H](O)C#Cc1ccc([C@@H]2[C@@H](CO)N3CCCCN(CC4CC4)C[C@H]23)cc1	3.8
CCC(=O)N1CCCCN2[C@H](CO)[C@H](c3ccc(C#CCOC)cc3)[C@@H]2C1	1.3
COc1cccc(NC(=O)C[C@H]2CC[C@H]3[C@@H](COc4ccc(NC(=O)C5CC5)cc4C(=O)N3C)O2)c1	-0.32
CCC(=O)N1CCCCN2[C@H](CO)[C@H](c3ccc(-c4ccc(F)cc4)cc3)[C@@H]2C1	1.7
Cc1ccccc1-c1ccc([C@H]2[C@H](CO)N3CCCCN(CC4CC4)C[C@@H]23)cc1	-2
CN1C(=O)c2cc(NS(=O)(=O)c3ccccc3F)ccc2OC[C@@H]2O[C@H](CC(=O)NC3Cc4ccccc4C3)CC[C@H]21	-0.77
O=C1CN(S(=O)(=O)c2ccccc2)C[C@H]2[C@@H](c3ccc(C#Cc4ccccc4)cc3)[C@@H](CO)N12	1.6
N#C[C@H]1[C@@H](c2ccc(-c3ccccc3F)cc2)[C@@H](CO)N1C(=O)C1CCC1	-0.81
COc1ccc(NC(=O)N2C[C@H]3[C@@H](c4ccccc42)[C@H](CO)N3Cc2ccccn2)cc1	2.2
O=C(CN1CCOCC1)N1CCCCN2[C@@H](CO)[C@@H](c3ccc(/C=C/c4ccccc4)cc3)[C@@H]2C1	-10*
C/C=C/c1ccc([C@H]2[C@@H](CO)N3C(=O)CN(S(=O)(=O)c4ccccc4)C[C@@H]23)cc1	-2.1
OC[C@H]1[C@H](c2ccc(-c3ccccc3)cc2)[C@H]2CN(Cc3cncnc3)CCCCN21	0.9
CN1c2ccc(-c3cccc(C#N)c3)cc2[C@@H]2[C@@H](CCN2C(=O)CN2CCOCC2)[C@H]1CO	1.5
CO[C@H]1CN(C)C(=O)c2cc(NC(=O)NC(C)C)ccc2OC[C@@H](C)N(C(=O)CN(C)C)C[C@@H]1C	0.47
O=C(CN1CCOCC1)N1C[C@@H]2N[C@H](C1)C2c1ccc(/C=C/c2ccccc2)cc1 (stereo partly specified)	-0.79
COCC#Cc1ccc([C@@H]2[C@@H](CO)N3CCCCN(S(=O)(=O)c4ccccc4C)C[C@H]23)cc1	1.7
O=C(Cc1ccccn1)N1CC(=O)N2[C@H](CO)[C@H](c3ccc(-c4ccccc4)cc3)[C@@H]2C1	-3.7*
SMILES	IDE exosite inh
COc1ccccc1NC(=O)N[C@H]1CC[C@@H](CCNS(=O)(=O)c2ccc(Cl)cc2)O[C@H]1CO	0.42
COc1ccc([C@H]2C/C=C\C[C@@H](c3ccc4c(c3)OCO4)NC(=O)[C@@H](c3ccccc3)CC(=O)N2)c(OC)c1	-0.25
O=C(c1cnccn1)N1CC(=O)N2[C@H](CO)[C@@H](c3ccc(/C=C/c4ccccc4)cc3)[C@H]2C1	-6.5*
O=C(Cc1ccccn1)N[C@@H]1CC[C@H](CCNS(=O)(=O)c2cccc(F)c2)O[C@@H]1CO	0.036
CC(C)CC#Cc1ccc([C@H]2[C@@H](CO)N3C(=O)CN(C(=O)c4cccc(F)c4)C[C@@H]23)cc1	-0.73
O=C(C1CCOCC1)N1CC(=O)N2[C@H](C1)[C@@H](c1ccc(-c3ccccc3F)cc1)[C@@H]2CO	-9*
O=C(Nc1ccc(F)cc1)N1CC(=O)N2[C@H](CO)[C@@H](c3ccc(C#CC4CC4)cc3)[C@@H]2C1	2.9
CO[C@@H]1CN(C)C(=O)c2cc(NC(=O)c3cnccn3)ccc2OC[C@H](C)NC[C@H]1C	-0.012
